Measurements published in ChEMBL document CHEMBL1961873, “Compounds: GSK PKIS; Assays: Nanosyn kinase panel” (2012).

Key:
[1] = target: Ribosomal protein S6 kinase alpha-6 (Homo sapiens) (UniProt Q9UK32); conditions: at 1 µM;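 further: each value is a mean inhibition of RSK4 from a GSK PKIS panel screen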
[2] = target: T1, Serine/threonine-protein kinase Sgk1 (Homo sapiens) (UniProt O00141); conditions: at 0.1 µM
T1 sequence (whole entry): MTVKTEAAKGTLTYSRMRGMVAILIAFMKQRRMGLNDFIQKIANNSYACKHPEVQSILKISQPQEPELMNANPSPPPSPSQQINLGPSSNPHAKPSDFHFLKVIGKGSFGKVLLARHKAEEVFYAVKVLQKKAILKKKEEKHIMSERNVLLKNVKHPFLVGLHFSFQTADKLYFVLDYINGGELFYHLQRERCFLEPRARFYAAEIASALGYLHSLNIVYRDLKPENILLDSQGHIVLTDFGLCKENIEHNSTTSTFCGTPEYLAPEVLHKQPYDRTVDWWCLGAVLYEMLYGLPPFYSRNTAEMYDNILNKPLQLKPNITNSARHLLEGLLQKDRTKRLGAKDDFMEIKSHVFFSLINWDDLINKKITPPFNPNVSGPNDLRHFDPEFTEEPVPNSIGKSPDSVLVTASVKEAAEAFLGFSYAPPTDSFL

[3] = target: T1, Serine/threonine-protein kinase Sgk1 (Homo sapiens); conditions: at 1 µM
[4] = target: T2, Serine/threonine-protein kinase Sgk2 (Homo sapiens) (UniProt Q9HBY8); conditions: at 0.1 µM
T2 sequence (whole entry): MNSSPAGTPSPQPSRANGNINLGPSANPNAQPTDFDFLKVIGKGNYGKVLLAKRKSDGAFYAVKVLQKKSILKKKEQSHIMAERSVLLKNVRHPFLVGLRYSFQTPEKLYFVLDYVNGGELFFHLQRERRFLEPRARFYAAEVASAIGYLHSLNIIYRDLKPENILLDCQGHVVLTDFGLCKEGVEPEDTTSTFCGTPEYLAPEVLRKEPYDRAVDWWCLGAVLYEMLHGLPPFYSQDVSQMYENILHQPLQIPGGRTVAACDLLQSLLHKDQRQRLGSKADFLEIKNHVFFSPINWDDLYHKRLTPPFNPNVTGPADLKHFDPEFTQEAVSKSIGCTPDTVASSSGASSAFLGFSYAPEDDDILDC

[5] = target: T2, Serine/threonine-protein kinase Sgk2 (Homo sapiens); conditions: at 1 µM
[6] = target: T3, Serine/threonine-protein kinase Sgk3 (Homo sapiens) (UniProt Q96BR1); conditions: at 0.1 µM
T3 sequence (whole entry): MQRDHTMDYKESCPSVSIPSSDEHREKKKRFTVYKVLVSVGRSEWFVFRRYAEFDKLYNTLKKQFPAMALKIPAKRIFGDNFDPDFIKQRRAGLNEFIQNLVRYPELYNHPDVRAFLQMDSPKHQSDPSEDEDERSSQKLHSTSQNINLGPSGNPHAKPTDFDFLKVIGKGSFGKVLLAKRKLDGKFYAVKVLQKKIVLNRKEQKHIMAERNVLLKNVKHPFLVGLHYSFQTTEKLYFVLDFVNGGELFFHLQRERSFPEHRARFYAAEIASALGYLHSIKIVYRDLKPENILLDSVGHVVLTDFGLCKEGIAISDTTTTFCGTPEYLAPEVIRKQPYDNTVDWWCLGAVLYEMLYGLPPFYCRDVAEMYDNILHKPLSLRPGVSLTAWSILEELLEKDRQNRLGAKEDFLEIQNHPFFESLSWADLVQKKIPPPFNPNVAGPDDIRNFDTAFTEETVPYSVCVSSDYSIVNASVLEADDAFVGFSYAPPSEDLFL

[7] = target: T3, Serine/threonine-protein kinase Sgk3 (Homo sapiens); conditions: at 1 µM
[8] = target: 5'-AMP-activated protein kinase catalytic subunit alpha-1 (Homo sapiens) (UniProt Q13131); conditions: at 0.1 µM
5'-AMP-activated protein kinase catalytic subunit alpha-1 (Homo sapiens), sequence (Q13131 whole entry, looked up): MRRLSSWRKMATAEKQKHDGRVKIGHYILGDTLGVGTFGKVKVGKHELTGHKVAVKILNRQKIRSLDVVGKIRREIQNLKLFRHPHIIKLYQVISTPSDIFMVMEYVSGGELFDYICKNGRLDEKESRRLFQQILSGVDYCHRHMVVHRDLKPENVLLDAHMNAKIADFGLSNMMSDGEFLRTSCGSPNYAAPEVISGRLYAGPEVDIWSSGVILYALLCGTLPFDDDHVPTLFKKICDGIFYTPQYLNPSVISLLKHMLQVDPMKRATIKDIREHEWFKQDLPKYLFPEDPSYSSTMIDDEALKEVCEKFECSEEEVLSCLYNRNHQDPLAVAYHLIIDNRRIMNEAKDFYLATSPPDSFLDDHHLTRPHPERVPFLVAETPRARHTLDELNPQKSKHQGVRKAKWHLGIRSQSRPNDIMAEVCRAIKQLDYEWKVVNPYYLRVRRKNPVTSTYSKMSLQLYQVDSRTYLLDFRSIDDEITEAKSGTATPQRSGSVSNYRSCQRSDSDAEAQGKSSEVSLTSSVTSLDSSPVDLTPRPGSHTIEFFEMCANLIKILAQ

[9] = target: 5'-AMP-activated protein kinase catalytic subunit alpha-1 (Homo sapiens) (UniProt Q13131); conditions: at 1 µM
[10] = target: 5'-AMP-activated protein kinase catalytic subunit alpha-2 (Homo sapiens) (UniProt P54646); conditions: at 0.1 µM;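 further: mean inhibition measured on the AMPK complex of alpha2, beta1 and gamma1 subunits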
5'-AMP-activated protein kinase catalytic subunit alpha-2 (Homo sapiens), sequence (P54646 whole entry, looked up): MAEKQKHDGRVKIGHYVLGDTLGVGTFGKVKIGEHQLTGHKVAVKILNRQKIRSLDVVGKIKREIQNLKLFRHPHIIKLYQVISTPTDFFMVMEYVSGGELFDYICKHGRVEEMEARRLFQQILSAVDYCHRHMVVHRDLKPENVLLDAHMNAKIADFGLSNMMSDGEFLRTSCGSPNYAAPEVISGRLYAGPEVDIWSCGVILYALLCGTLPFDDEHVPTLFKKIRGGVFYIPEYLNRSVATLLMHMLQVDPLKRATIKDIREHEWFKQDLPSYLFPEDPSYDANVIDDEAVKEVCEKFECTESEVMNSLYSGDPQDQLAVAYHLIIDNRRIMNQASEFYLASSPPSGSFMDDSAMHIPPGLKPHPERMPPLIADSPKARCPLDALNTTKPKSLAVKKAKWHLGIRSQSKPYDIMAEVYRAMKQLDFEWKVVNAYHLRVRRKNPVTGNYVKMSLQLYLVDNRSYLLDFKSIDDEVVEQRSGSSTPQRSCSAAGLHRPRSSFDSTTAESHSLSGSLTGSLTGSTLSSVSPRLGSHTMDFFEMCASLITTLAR

Ribosomal protein S6 kinase alpha-6 (Homo sapiens), sequence (Q9UK32 whole entry): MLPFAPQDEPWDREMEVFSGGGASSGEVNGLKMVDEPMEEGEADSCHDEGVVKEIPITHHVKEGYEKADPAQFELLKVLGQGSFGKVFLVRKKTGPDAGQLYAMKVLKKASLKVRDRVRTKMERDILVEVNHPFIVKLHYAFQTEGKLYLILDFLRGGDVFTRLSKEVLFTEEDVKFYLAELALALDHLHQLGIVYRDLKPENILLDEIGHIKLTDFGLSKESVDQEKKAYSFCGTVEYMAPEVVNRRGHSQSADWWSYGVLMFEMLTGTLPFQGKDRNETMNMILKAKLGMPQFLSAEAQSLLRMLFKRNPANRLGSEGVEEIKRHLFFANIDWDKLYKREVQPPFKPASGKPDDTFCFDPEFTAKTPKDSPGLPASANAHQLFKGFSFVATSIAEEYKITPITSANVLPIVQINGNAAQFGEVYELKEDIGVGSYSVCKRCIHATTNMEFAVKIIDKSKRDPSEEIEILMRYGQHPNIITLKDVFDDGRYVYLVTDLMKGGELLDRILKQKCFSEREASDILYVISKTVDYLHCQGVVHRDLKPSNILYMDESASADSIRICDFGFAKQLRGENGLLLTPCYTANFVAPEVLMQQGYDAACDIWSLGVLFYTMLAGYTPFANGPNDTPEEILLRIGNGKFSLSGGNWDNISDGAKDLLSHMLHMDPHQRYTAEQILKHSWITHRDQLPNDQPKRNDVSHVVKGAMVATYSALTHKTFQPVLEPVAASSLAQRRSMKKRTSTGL

Compound | inhibition [1] [%] | inhibition [2] [%] | inhibition [3] [%] | inhibition [4] [%] | inhibition [5] [%] | inhibition [6] [%] | inhibition [7] [%] | inhibition [8] [%] | inhibition [9] [%] | inhibition [10] [%]
Fc1ccc(-c2ncn(C3CCNCC3)c2-c2ccnc(Oc3ccccc3)n2)cc1 | -1.23 | 0.46 | 0.24 | 0.49 | 2.09 | 0.78 | 2.18 | 2.1 | 0.47 | 2.07
NS(=O)(=O)c1ccc(N/C=C2\C(=O)Nc3ccc4ncsc4c32)cc1 | 59.9 | 9.85 | 47.5 | 4.72 | 18.4 | 3.8 | 10.2 | 21.1 | 59.9 | 14.4
CCn1c(-c2nonc2N)nc2c(C#CC(C)(C)O)ncc(OC[C@@H]3CCCN3)c21 | 8.09 | 1.28 | 2.09 | 3.27 | 2.29 | 12.7 | 47.4 | 6 | 39.3 | 0.91
NS(=O)(=O)c1ccc(-c2ccc3c(NC(=O)C4CC4)n[nH]c3c2)cc1 | 3.54 | 0.35 | 14.6 | -0.5 | 3.35 | -0.5 | -1.93 | 2.61 | 2.22 | -0.68
Nc1nonc1-c1nc2cnccc2n1C1CCCCC1 | 30.9 | 1.2 | 13.2 | 5.9 | 40.5 | 7.01 | 41.7 | 0.66 | 5.36 | -0.2
CCn1c(-c2nonc2N)nc2c(C#CC(C)(C)O)nc(O[C@@H](CN)c3ccccc3)cc21 | 23.4 | 4 | 34.2 | 5.31 | 3.43 | 64.9 | 94.2 | 79.2 | 88.1 | 24.6
Cc1cc(-c2ccco2)cc(C)c1/C=C/c1cncc(-c2nn[nH]n2)c1 | -0.53 | 2.78 | 0.73 | -0.62 | -1.7 | -0.03 | -0.92 | 0.43 | 1.33 | 0.25
NC(=O)c1sc(-n2cnc3cc(C(F)(F)F)ccc32)cc1OCc1ccccc1Br | 1.95 | 1.54 | 2.43 | 0.68 | -0.08 | -0.31 | 4.18 | 2.29 | 2.17 | 2.18
CCn1c(-c2nonc2N)nc2c(C#CC(C)(C)O)ncc(OCC3CCNCC3)c21 | 7.82 | 5.12 | 10.5 | 2.67 | 8.07 | 21.6 | 67.4 | 13.8 | 51.9 | 3.32
CCn1c(-c2nonc2N)nc2c(C#CCN)ncc(OCCCN)c21 | 15.3 | 1.23 | 5.38 | -0.28 | 8.17 | 5.66 | 40.1 | 0.48 | 4.78 | 2.63
COc1cccc(COc2cc(-n3cnc4ccccc43)sc2C(N)=O)c1 | 2.04 | 3.04 | 0.63 | -0.02 | -0.45 | -1.95 | -0.21 | 0.92 | 2.35 | -0.66
COc1cc2c(cc1Nc1nc(Nc3ccsc3C(N)=O)c3cc[nH]c3n1)N(C(=O)CN(C)C)CCC2 | 16.4 | 3.82 | 2.11 | 2.89 | 2.84 | -0.08 | -0.04 | 1.03 | -0.4 | 0.93
COc1cccc(-n2ncc3c(N/N=C/c4ccncc4)ncnc32)c1 | 4.33 | 6.01 | 16.1 | 4.49 | 11.9 | 5.19 | 6.6 | 2.59 | 9.15 | 2.26
COc1cc(C=NNc2ncnc3c2cnn3Cc2ccccc2)ccc1O | 2.26 | -3.31 | 3.11 | -3 | -2.21 | -2.5 | -0.29 | -1.23 | -0.19 | -2.17
